Bioassay records (PubChem)
This is one part of a sample in which hits are shown more often than they occur.
Artemis inh: Artemis (human) endonuclease inhibition; inhibition, % at 10 µM; actives 0.78% (n = 30,000); AID 686954; recombinant Artemis, quenched FAM hairpin cleavage fluorescence; Q96SD1;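 active = at 10 µM dose, at least 30% inhibition, measured as corrected fluorescence normalized to stimulator and neutral control wells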
Target sequence (Q96SD1 whole entry, looked up): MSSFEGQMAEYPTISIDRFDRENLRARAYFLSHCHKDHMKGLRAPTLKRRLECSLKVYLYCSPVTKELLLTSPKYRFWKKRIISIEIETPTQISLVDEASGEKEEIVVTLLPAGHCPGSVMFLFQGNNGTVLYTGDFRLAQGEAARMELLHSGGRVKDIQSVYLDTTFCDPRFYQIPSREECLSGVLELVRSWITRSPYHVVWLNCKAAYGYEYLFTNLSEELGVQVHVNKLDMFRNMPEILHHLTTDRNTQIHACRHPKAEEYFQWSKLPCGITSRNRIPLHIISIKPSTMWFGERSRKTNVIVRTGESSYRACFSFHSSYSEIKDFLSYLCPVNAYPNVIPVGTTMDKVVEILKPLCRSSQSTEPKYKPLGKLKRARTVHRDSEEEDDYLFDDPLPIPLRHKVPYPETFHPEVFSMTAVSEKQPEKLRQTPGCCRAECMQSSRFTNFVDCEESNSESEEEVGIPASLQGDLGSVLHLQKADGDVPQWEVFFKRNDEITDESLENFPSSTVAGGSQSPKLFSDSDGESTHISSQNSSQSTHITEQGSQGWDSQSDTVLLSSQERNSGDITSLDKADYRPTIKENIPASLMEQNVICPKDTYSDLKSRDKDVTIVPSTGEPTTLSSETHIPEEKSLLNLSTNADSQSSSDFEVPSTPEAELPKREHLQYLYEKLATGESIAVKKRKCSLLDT
* marks the source's active call; other numbers are inactive results.

SMILES	Artemis inh
CCn1c(SCC(=O)Nc2sc3c(c2C#N)CCCC3)nnc1-c1ccco1	8
CCNC(=O)c1cc2c(=O)n3cccc(C)c3nc2n(Cc2ccc(C)cc2)c1=N	7
COc1ccc(C(=O)NCCCn2ccnc2)cc1	-4
S=c1[nH]nc(Cc2cccc3ccccc23)n1-c1ccccc1	-1
Cc1ccc(C2CC(=O)NC(SCC(=O)Nc3nccs3)=C2C#N)cc1 (centres undefined)	8
Cc1c(N2C(=O)CS/C2=N\N=C\c2ccc(Br)cc2)c(=O)n(-c2ccccc2)n1C	17
O=[N+]([O-])c1cccc(-c2nnn(C34CC5CC(CC(C5)C3)C4)n2)c1	5
CC1(C)CC(=O)C2=C(C1)c1c(ccc3ccccc13)NC2c1ccc(Br)o1 (centres undefined)	13
Cc1ccnc(NC(=O)c2cccc(NS(=O)(=O)c3ccccc3C)c2)c1	9
Cc1ccc(C(=O)c2ccccc2C(=O)O)s1	9
O=C1c2ccccc2C(=O)c2c1oc(C(F)(F)F)c2C(=O)c1ccccc1	42*
Cc1ccc(C)n1-c1sccc1C(=O)O	33*
COc1ccc(-n2c(SCC(=O)Nc3sc4c(c3C#N)CCCC4)nnc2-c2ccccc2OC)cc1	14
Cc1[nH]n2c(=O)cc(-c3ccc([N+](=O)[O-])cc3)nc2c1-c1ccccc1	32*
O=C(COc1ccc(Br)cc1)Nc1ccc([N+](=O)[O-])cn1	1
C/C(CC(=O)Nc1ccccn1)=N\NC(=O)C(=O)Nc1cccc(Cl)c1C	0
Cc1ccc2c(c1)c1c3n2CCN(C(=O)CN2CCN(C)CC2)C3CCC1 (centres undefined)	8
O=C1NC(=O)/C(=C\c2ccccc2Oc2ccc(F)c(F)c2)S1	34*
Cc1[nH]n2c(=O)cc(C(C)(C)C)nc2c1-c1ccccc1	15
CCN1CCc2nc(NC(=O)CC(c3ccccc3)c3ccccc3)sc2C1	39*
COc1cccc(-c2cn3nc4c(nc3n2)CCCC4)c1	36*
O=C(Nc1cccc2ccccc12)c1ccc(Cn2cc(Cl)cn2)cc1	4
CC1CCCCN1S(=O)(=O)c1ccc(C(=O)Nc2nnc(-c3ccccc3Cl)o2)cc1 (centres undefined)	32*
OC(c1ccccc1)(c1ccc(F)cc1)C(c1ccccc1)N1CCOCC1 (centres undefined)	-6
Clc1cc(CSc2ccccc2)nc(-c2ccccc2)n1	0
SMILES	Artemis inh
COc1cccc(C(=O)N/N=C/c2cn[nH]c2-c2ccc(OC)cc2OC)c1	7
O=C(COC(=O)c1ccc(Br)o1)Nc1cccc(S(=O)(=O)N2CCCCCC2)c1	12
CC[C@@H](C(=O)n1nc(C)cc1C)[C@H](NS(=O)(=O)c1ccc(C)cc1)c1ccccc1	0
CCCCn1c(=NC(=O)c2ccc3c(c2)OCO3)c(C#N)cc2c(=O)n3cccc(C)c3nc21	40*
CC1CCc2nc(NC(=O)CN3CCOCC3)sc2C1 (centres undefined)	7
COc1ccc(C(=O)N2c3ccccc3C(=O)OC2c2ccc3c(c2)OCO3)cc1 (centres undefined)	-8
O=C(CSc1nc2ccccc2s1)Nn1cnnc1	1
CSc1nnc2c3cc(C)ccc3n(Cc3ccccc3)c2n1	37*
Cc1cc(C)c(S(C)(=O)=O)c(Sc2ccc(Cl)cc2)n1	2
CC(C)CCOc1ccc(Cl)cc1CN1CCOCC1	-11
COc1ccc(C2CC2/C(=N/OC(=O)c2cccs2)c2ccccc2)cc1 (centres undefined)	3
CC(=O)NS(=O)(=O)c1cccnc1Nc1ccc(Cl)cc1	-4
COc1ccc(-n2nnnc2-c2cn(C)nc2C(F)(F)F)cc1	-6
O=C(Nc1nc(-c2ccco2)c(-c2ccco2)s1)C1CC(=O)N(c2ccc3c(c2)OCCO3)C1 (centres undefined)	32*
CSc1nc2ccccc2n1CC(=O)Nc1cc(C(F)(F)F)ccc1N1CCOCC1	-5
COc1cc(NC(=O)CN2C(=O)c3ccccc3S2(=O)=O)c(OC)cc1Cl	3
N#Cc1cc2c(nc1SC1CCCCC1O)CCCC2 (centres undefined)	4
COc1cccc(-c2cc(C(F)(F)F)n3nc(N)nc3n2)c1	-3
Cc1cccc(-n2c(CCCN3C(=O)c4ccccc4C3=O)nc3ccccc3c2=O)n1	-11
Cc1nc(-c2ccccc2)sc1-c1nc(-c2ccncc2)ncc1S(=O)(=O)c1ccccc1	15
CCOC(=O)C1CCCN(c2cc(C)nc3cc(-c4ccc(Cl)cc4)nn23)C1 (centres undefined)	1
N#Cc1c(NCCN)nc(-c2ccccc2)c2c1CCCC2	8
CCC(=O)Nc1ccccc1Nc1cc(C#N)c(C#N)cc1[N+](=O)[O-]	-4
COc1ccc2nc(NC(=O)C3CCCN(S(=O)(=O)c4cccs4)C3)sc2c1 (centres undefined)	40*
COc1ccccc1NC(=O)CN1CCN(CC(=O)Nc2ccc(OCc3ccccc3)cc2)CC1	5
SMILES	Artemis inh
Cc1ccccc1N1C(=O)N(c2cccc(C(F)(F)F)c2)C2CS(=O)(=O)CC21 (centres undefined)	6
CCN1CCn2c3c(c4cc(Br)ccc42)CCCC31 (centres undefined)	-10
CNS(=O)(=O)c1cnccc1N1CCN(c2cccc(C(F)(F)F)c2)CC1	-2
O=C(N/N=C\c1ccc(COc2ccc([N+](=O)[O-])cc2)o1)c1ccc(Cl)cc1	12
Cc1cccc(C)c1NC(=O)/C(=C/c1ccco1)c1ccccc1	0
Nc1[nH]n2c(=O)c3c(nc2c1N=Nc1ccc(Cl)cc1)CCCC3	30*
N#Cc1c(NC(=O)CSc2nnc(-c3ccco3)n2-c2ccccc2)sc2c1CCC2	36*
O=C(Nc1nc(-c2ccccn2)cs1)c1ncc(Cl)c(Cl)c1Cl	23
O=C1CN(c2ccc(Cl)cc2)C(=O)CN1NC(=S)Nc1ccc(Cl)cc1	4
CCc1nc(NCCCCCO)c2nnn(Cc3ccccc3F)c2n1	-8
O=C(Cc1ccccc1)Nc1ccc(N2CCCC2)cc1	59*
COc1ccc(Nc2nc(N3CCCC3)c3ccccc3n2)cc1	33*
Cn1cccc1CC(=O)N/N=C\c1cccs1	-4
O=C(NCC(c1cccnc1)N1CCN(c2ccc(F)cc2)CC1)c1ccc(F)cc1 (centres undefined)	5
Cc1cc(C)c2cc(CN(Cc3ccc4c(c3)OCO4)Cc3nnnn3Cc3ccco3)c(=O)[nH]c2c1	40*
O=C(O)C(=O)/C(=C\c1ccccc1)c1ccc2ccccc2n1	-8
CCOC(=O)C1=C(O)CSC1=Nc1ccccc1	-2
Cc1nn(Cc2ccc(Cl)cc2Cl)c(C)c1NC(=O)NC12CC3CC(CC(C3)C1)C2	9
Cc1cc(/C=N/n2cnnc2)c(C)n1-c1ccccc1	-4
c1ccc2c(c1)OCC(c1csc3ncnc(N4CCCC4)c13)O2 (centres undefined)	4
CCOC(=O)c1c(C)nc2c(c(SC)nn2-c2ccccc2)c1N	16
Cc1ccc(N(CC(=O)N/N=C/c2cccs2)S(C)(=O)=O)cc1Cl	-5
Cc1ccc(CNC(=O)CCS(=O)(=O)c2cc(Br)cc3c2N(C(=O)C2CC2)CC3)o1	-12
COc1ccc(C(=O)Nc2ccc(OCC(F)(F)C(F)F)c(C(F)(F)F)c2)cc1OC	10
O=[N+]([O-])CC(=Nc1ccc(Cl)cc1)N/N=C\c1oc(O)c2ccccc12	35*
CCOc1cc2c(C#N)c(N3CCOCC3)nc(N)c2c(N)n1	29
Cc1cccc(CN(CC(=O)N/N=C/c2cccs2)S(=O)(=O)c2ccc(Cl)cc2)c1	-1
COC(=O)C1=C(N)c2c(F)cccc2C1(C#N)c1ccc(F)cc1 (centres undefined)	-3
Cn1c(Cc2ccccc2)nnc1SCC(=O)c1cccs1	-7
O=C(O)Cc1ccc(C(=O)c2ccccc2F)s1	0
